# According to PubChem BioAssay AID2550 (Johns Hopkins Ion Channel Center, 2010):
# Hit rate of the full screen: of about 310,000 compounds, about 380 (0.12%) were called active.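 The calls were made as follows: active = B-score of the integrated fluorescence ratio above library mean plus 3 SD, and starting fluorescence ratio within library mean plus 5 SD; inactive = the rest.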 This excerpt belongs to a sample that is enriched for actives.
# Molecular target: Short transient receptor potential channel 6 (Mus musculus) (UniProt Q61143)
# Sequence (Q61143 whole entry, looked up): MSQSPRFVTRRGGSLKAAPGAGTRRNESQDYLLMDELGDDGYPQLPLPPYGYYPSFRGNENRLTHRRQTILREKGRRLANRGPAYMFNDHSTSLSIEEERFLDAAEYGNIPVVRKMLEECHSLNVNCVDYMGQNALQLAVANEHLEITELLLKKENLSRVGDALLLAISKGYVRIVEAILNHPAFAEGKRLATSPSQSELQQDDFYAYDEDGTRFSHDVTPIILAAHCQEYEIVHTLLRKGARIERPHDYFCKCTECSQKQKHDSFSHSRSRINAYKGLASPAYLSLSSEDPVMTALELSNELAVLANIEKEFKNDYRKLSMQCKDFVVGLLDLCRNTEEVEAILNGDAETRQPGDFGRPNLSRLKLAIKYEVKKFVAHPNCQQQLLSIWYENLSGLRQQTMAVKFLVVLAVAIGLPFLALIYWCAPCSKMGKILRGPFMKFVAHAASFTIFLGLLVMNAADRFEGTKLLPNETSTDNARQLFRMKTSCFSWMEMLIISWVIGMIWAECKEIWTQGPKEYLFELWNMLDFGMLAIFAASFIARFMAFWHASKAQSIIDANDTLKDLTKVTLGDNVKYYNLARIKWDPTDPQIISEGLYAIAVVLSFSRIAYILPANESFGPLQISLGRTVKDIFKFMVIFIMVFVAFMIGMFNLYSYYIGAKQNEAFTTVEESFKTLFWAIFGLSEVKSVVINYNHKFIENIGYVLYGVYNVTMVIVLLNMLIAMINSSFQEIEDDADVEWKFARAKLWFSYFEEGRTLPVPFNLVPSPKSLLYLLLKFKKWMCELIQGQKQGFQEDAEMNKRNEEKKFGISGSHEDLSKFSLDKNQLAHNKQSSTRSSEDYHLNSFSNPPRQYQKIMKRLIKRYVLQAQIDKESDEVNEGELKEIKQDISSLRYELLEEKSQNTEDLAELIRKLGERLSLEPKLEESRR
# Test: mouse TRPC6 channel activators, primary screen, cell-based, HEK293, membrane potential dye (AID 2550);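 also: higher score means more depolarization so channel activation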
# Conditions: HEK293-TRPC6 membrane potential dye fluorescence, at 10 µM; hits give high values
row,SMILES,B-score
1,Cc1ccc(S(=O)(=O)c2nnn3c2nc(N2CCN(c4ccccn4)CC2)c2ccccc23)cc1,inactive
2,Cc1ccccc1-n1nnnc1SCCCC(=O)c1ccc(F)cc1,inactive
3,O=C(c1ccc(Cl)cc1)n1cnc2ccccc21,inactive
4,COc1ccc(NC(=S)N2CCC(NC(=O)c3cccc(F)c3)CC2)cc1,inactive
5,CCCCN=C(N)/C(C(=O)OCC)=C(\O)c1ccc(OC)cc1,inactive
6,O=C(CC1C(=O)NCCN1C(=O)c1ccc([N+](=O)[O-])cc1)Nc1cccc(Cl)c1 (configuration not stated),inactive
7,CC(O)c1ccc(OCCN(C)c2ccccn2)cc1 (configuration not stated),inactive
8,CCOC(=O)c1nc(-c2ccc3c(c2)OCO3)[nH]c1C,inactive
9,CCOC(=O)Cn1c(=O)oc2cc(S(=O)(=O)N(C)Cc3ccco3)ccc21,inactive
10,COc1ccccc1N1CCN(C(=O)c2ccc(NC3=NC4CS(=O)(=O)CC4S3)cc2)CC1 (configuration not stated),inactive
11,[O-][n+]1onc2c1CCc1[nH]c(-c3ccccc3)nc1-2,inactive
12,CCOC(=O)CC1C(=O)NCCN1c1nc2c(C)cccn2c(=O)c1/C=C1\SC(=S)N(C(C)CC)C1=O (configuration not stated),26.7 (active)
13,CC(=O)c1ccc(NC(=O)C(C)NCc2ccc(Cl)cc2)cc1 (configuration not stated),inactive
14,CCOc1ccc(S(=O)(=O)N2CCC(C(=O)NCc3ccccn3)CC2)cc1Cl,inactive
15,COc1cccc(C2c3[nH]c4ccccc4c3CCN2Cc2cccc(C)n2)c1 (configuration not stated),inactive
16,CC(C)Cc1oc(C(=O)O)cc1CN,inactive
17,CCN(CC)C(=O)N1CCN(C(=O)c2ccc(C)cn2)CC1,inactive
18,COC(=O)c1ccc(NC(=O)CSc2nnc(-c3ccncc3)n2C)cc1,12.9 (active)
19,Cc1ccc(-c2csc(NCCc3nc4cc(Cl)c(Cl)cc4n3CCOCCO)n2)cc1,inactive
20,CN(C)C(CNC(=O)c1ccc(S(=O)(=O)NCc2ccco2)cc1)c1ccccc1 (configuration not stated),inactive
21,Cc1ccc(N(CCC(=O)O)S(=O)(=O)c2cccc(C(F)(F)F)c2)cc1,inactive
22,CCc1ccc2oc(=O)cc(CN3CCCCC3C)c2c1 (configuration not stated),inactive
23,Cc1cccc(N2CCN(C(c3ccc(N(C)C)cc3)c3nnnn3C(C)(C)C)CC2)c1C (configuration not stated),inactive

row,SMILES,B-score
1,Cc1ccc(NC(=O)c2sc3nc(N)c(C#N)cc3c2N)cc1,inactive
2,CCn1cc(C(=O)N2CC=C(c3ccccc3)CC2)c(=O)c2ccc(C)nc21,inactive
3,O=S(=O)(c1cccc(Cn2nnc(-c3ccc(F)cc3)n2)c1)N1CCOCC1,inactive
4,CCCCCCn1cc(C(=O)O)c(=O)c2cc(F)c(N3CCCCC3)cc21,12.2 (active)
5,Cc1cccc2[nH]c(CN(C)C(=O)C3CCC(=O)N(CCc4ccccc4)C3)nc12 (configuration not stated),inactive
6,O=C(CSc1nnc(Cn2cnc3ccccc32)o1)c1ccccc1,inactive
7,COc1ccc(-n2ncc3c2CC(C)(C)CC3NC(=O)CCc2c(C)noc2C)cc1 (configuration not stated),inactive
8,CCCCn1c(O)c(N=NC(=O)Cn2c(C(F)(F)F)nc3ccccc32)c2ccccc21,inactive
9,COC(=O)c1ccc(NC(=O)CSc2nnc(C3CC3)n2C)cc1,inactive
10,CN(C)c1ccc(/C=C2\NC(=S)N(Cc3ccccc3)C2=O)cc1,22.1 (active)
11,CN1C(C(=O)NCC2CC2)CC2Cn3c(nc4ccccc43)C21 (configuration not stated),inactive
12,Cc1cc(Nc2ccc(C(=O)N3CCCCC3)cc2)c2cccc(C)c2n1,inactive
13,COCCOC(=O)c1sc(=S)n(CCOC)c1N,inactive
14,CCOC(=O)C1=C(O)/C(=C/c2cc(C)n(-c3ccccc3)c2C)N=C1C,inactive
15,CN1CCN(/N=C/c2ccc(C#N)cc2)CC1,inactive
16,CCOC1CCCCC1NS(=O)(=O)c1ccc(Cl)cc1 (configuration not stated),inactive
17,CCN1C(=NCCc2cccnc2)N[C@@H](c2ccccc2)[C@H](C(=O)OC)[C@H]1C,inactive
18,COc1ccc(CC(NC(C)=O)C(=O)NC2CCN(C(=O)C3CC3)CC2)cc1OC (configuration not stated),inactive
19,COc1ccc(NC(=O)CS(=O)(=O)c2ccccc2)cc1,inactive
20,CN(C(=O)CC(NC(=O)c1ccccc1)(c1ccccc1)c1ccccc1)c1ccccc1,inactive
21,Cn1c(-c2ccc(C(=O)c3ccccc3)s2)nc2ccccc21,inactive
22,CC(NCc1ccccc1OC1CCCC1)c1ccccc1 (configuration not stated),14.5 (active)
23,CCOc1ccc(NC(=O)CN(C)CC(=O)Nc2cccc(Cl)c2C)cc1OCC,inactive

row,SMILES,B-score
1,O=C(NNc1ccccc1Cl)C(O)(c1cccc(C(F)(F)F)c1)c1cccc(C(F)(F)F)c1,inactive
2,O=C1C2C3C=CC(C4CC34)C2C(=O)N1/N=C/c1ccc(-c2ccccc2[N+](=O)[O-])o1 (configuration not stated),inactive
3,CCO[C@@H]1OC(C(=O)NC2CC2)=C[C@H](C)[C@H]1CCCO,inactive
4,CCOC(=O)CSC1=N/C(=C/c2ccc(-n3cncn3)cc2)C(=O)N1C(C)=O,inactive
5,COCC1CCN(C(=O)C2CCC(=O)N(Cc3cccc(C(F)(F)F)c3)C2)CC1 (configuration not stated),inactive
6,CC(C)C(c1nnnn1C(C)(C)C)N1CCN(Cc2cccnc2)CC1 (configuration not stated),inactive
7,CCn1cc(/C=C2/SC(=S)NC2=O)c(C)n1,inactive
8,COCCNC(=O)/C(C#N)=C/c1nc(N(C)C)n(-c2ccc(F)cc2)c1Cl,inactive
9,CCn1ccnc1CN1CCCC(C(=O)c2ccc3c4c(cccc24)CC3)C1 (configuration not stated),inactive
10,O=C(COc1cc2oc(=O)c3c(c2cc1Cl)CCC3)NCCCN1CCOCC1,inactive
11,CCOc1cc(-c2conc2N)cc(OCC)c1OCC,inactive
12,CCCN(CCC)c1nc2c(C)cccn2c(=O)c1/C=C1/SC(=S)N(Cc2ccco2)C1=O,inactive
13,COc1ccc(S(=O)(=O)n2nc(C)c(S(=O)(=O)N3CCOCC3)c2C)cc1,inactive
14,COc1ccc(CCC(=O)c2ccc(OC)cc2)cc1,inactive
15,CCn1cc(/C=C(\NC(=O)c2cc(OC)c(OC)c(OC)c2)C(=O)N2CCN(C)CC2)c2ccccc21,inactive
16,CCc1ccccc1OCC(=O)Nc1ccc2c(c1)OCCO2,inactive
17,CCc1ccc(C2C(C#N)=C(N)N(N3CCOCC3)C3=C2C(=O)CC(C)(C)C3)s1 (configuration not stated),inactive
18,C#CC(C)(C)NC(=O)c1cnc(-c2ccccc2)nc1-c1ccccc1,inactive
19,CN1CCN(c2cc3c(cc2F)c(=O)c(C(=O)O)cn3CCF)CC1,inactive
20,CC(C)(C)NC(=O)C(=O)NCc1ccncc1,inactive
21,CCOC(=O)c1sc2nc(CSc3ccccc3)[nH]c(=O)c2c1C,inactive
